Reference: PMC7862700, “An all-to-all approach to the identification of sequence-specific readers for epigenetic DNA modifications on cytosine”

Experiments:
Assay in all cases: DAPPL (digital affinity profiling via proximity ligation, sequencing); 10 mM Tris-HCl pH 7.5, 50 mM NaCl, 1 mM DTT, 4% glycerol, room temperature, 30 min; GST-TFs on glutathione beads, 16-mer random dsDNA library, 0.1% formaldehyde crosslink after washing; high values mean tight binding
Settings in all cases: protein: recombinant; tags: N-terminal GST; dsDNA, one strand shown
FLI1 = molecular target: T1, FLI1 (Homo sapiens, UniProt Q01543 1-452)
T1 sequence: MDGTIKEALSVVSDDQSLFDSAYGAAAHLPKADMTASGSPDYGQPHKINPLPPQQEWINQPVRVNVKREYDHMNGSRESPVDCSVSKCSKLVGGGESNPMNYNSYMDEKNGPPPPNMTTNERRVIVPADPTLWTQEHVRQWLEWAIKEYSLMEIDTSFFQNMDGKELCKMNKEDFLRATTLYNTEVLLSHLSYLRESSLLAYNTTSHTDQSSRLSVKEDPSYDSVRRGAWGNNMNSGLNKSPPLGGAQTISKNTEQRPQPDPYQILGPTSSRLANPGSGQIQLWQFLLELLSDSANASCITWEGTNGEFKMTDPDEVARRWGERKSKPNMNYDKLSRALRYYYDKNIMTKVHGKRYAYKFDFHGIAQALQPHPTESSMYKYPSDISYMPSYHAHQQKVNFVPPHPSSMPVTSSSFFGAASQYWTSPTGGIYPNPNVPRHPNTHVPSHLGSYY
In short: (§1)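 Pools were built from human transcription factors expressed in yeast as GST fusions, captured on glutathione beads and DNA-barcoded, along with a tag-only sample. Incubation with 200 nmole of a 16-mer random double-stranded DNA library lasted 30 min at room temperature in Tris/NaCl/DTT/glycerol buffer, and was followed by washing, 0.1% formaldehyde crosslinking, proximity ligation, PCR amplification and Illumina NextSeq500 sequencing. Binding signal is the quotient of each hexamer's read frequency for a factor and its frequency for the tag-only sample.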

ELK1 = molecular target: T2, ELK1 (Homo sapiens, UniProt P19419 1-428)
T2 sequence: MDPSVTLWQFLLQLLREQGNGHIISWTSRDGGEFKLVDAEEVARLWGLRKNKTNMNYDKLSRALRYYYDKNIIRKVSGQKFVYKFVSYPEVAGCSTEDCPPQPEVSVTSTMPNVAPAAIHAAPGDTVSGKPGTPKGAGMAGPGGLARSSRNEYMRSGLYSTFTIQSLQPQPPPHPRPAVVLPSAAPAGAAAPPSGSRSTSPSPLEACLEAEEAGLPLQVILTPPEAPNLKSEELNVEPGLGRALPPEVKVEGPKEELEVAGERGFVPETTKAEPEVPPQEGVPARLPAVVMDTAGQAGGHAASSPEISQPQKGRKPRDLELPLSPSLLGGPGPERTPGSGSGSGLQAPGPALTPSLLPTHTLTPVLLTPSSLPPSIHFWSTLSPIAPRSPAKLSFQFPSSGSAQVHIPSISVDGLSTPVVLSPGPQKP
In short: as §1

GABPA = molecular target: T3, GABPA (Homo sapiens, UniProt Q06546 1-454)
T3 sequence: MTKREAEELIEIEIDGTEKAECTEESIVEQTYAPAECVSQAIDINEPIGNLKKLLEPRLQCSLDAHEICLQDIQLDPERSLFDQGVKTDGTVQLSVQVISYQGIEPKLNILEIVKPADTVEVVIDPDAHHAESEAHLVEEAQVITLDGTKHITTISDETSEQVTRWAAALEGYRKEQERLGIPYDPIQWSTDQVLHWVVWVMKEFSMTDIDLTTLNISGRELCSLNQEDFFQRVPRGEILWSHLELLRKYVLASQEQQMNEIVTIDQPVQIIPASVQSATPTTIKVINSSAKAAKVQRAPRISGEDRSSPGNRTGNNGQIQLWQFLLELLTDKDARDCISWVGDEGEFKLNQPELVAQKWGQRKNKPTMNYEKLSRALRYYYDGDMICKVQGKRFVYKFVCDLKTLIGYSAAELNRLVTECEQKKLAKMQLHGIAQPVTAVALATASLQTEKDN
In short: as §1

ERG = molecular target: T4, ERG (Homo sapiens, UniProt P11308 1-479)
T4 sequence: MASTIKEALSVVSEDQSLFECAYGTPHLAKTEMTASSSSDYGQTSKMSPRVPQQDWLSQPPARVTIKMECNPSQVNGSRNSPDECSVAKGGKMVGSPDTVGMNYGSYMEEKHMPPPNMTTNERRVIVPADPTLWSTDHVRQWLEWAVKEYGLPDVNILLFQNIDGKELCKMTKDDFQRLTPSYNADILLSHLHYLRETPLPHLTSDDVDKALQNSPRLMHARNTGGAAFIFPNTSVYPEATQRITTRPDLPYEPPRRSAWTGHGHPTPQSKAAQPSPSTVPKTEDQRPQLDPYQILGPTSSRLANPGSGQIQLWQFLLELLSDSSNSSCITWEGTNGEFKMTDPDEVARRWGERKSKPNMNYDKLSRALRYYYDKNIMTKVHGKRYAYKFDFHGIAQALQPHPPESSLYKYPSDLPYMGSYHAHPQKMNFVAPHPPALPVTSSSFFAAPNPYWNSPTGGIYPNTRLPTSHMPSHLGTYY
In short: as §1

ELF1 = ELF1 (Homo sapiens, UniProt P32519 1-619)
In short: as §1

EHF = molecular target: T5, EHF (Homo sapiens, UniProt Q9NZC4 1-300)
T5 sequence: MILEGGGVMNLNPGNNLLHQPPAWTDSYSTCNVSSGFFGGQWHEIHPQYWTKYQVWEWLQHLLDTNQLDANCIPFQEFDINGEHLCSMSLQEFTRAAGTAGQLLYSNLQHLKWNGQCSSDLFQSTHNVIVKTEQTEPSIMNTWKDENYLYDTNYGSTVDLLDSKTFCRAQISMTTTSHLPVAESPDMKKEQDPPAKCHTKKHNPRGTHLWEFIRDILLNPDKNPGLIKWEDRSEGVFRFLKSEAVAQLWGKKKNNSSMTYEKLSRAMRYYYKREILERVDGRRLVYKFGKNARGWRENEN
In short: as §1

SPI1 = SPI1 (Homo sapiens, UniProt P17947 1-270)
In short: as §1

SPIB = SPIB (Homo sapiens, UniProt Q01892 1-262)
In short: as §1

ELK3 = molecular target: T6, ELK3 (Homo sapiens, UniProt P41970 1-407)
T6 sequence: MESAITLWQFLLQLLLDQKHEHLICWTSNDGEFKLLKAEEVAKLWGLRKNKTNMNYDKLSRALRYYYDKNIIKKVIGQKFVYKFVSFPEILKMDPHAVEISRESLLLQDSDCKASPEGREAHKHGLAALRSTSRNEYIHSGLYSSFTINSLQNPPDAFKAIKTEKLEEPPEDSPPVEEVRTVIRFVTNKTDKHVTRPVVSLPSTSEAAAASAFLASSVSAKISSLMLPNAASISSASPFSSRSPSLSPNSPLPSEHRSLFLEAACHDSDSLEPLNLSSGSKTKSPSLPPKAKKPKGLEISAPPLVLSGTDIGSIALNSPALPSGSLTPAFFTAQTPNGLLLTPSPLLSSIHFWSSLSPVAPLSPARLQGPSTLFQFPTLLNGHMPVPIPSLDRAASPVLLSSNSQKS
In short: as §1

FEV = molecular target: T7, FEV (Homo sapiens, UniProt Q99581 1-238)
T7 sequence: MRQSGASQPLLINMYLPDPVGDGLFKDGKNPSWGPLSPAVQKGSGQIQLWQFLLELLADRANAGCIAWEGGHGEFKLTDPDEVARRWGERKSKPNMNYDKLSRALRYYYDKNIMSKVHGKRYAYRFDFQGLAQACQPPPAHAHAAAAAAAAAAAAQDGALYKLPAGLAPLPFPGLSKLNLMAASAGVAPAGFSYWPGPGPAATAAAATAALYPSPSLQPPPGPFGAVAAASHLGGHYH
In short: as §1

ETV5 = ETV5 (Homo sapiens, UniProt P41161 1-510)
In short: as §1

SPIC = molecular target: T8, SPIC (Homo sapiens, UniProt Q8N5J4 1-248)
T8 sequence: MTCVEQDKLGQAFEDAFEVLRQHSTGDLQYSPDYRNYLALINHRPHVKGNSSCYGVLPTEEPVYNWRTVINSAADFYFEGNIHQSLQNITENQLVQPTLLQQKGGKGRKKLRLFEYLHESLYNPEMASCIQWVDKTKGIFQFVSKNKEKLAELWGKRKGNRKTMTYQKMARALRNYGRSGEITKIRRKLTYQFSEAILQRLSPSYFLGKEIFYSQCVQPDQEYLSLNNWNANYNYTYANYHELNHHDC
In short: as §1

ELF4 = ELF4 (Homo sapiens, UniProt Q99607 1-663)
In short: as §1

ELK4 = molecular target: T9, ELK4 (Homo sapiens, UniProt P28324-2 1-405)
T9 sequence: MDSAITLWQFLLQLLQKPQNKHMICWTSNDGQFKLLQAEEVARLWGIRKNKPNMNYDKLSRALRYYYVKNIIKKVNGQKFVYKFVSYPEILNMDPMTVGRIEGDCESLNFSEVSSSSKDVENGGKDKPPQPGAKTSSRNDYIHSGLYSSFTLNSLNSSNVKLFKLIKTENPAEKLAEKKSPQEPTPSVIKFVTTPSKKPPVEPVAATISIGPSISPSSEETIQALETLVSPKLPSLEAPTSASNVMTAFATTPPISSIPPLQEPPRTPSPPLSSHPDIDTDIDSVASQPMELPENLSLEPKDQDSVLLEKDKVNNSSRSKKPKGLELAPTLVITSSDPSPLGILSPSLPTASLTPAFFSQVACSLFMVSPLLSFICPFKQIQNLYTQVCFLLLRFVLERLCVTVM
In short: as §1

ETV2 = molecular target: T10, ETV2 (Homo sapiens, UniProt O00321 1-342)
T10 sequence: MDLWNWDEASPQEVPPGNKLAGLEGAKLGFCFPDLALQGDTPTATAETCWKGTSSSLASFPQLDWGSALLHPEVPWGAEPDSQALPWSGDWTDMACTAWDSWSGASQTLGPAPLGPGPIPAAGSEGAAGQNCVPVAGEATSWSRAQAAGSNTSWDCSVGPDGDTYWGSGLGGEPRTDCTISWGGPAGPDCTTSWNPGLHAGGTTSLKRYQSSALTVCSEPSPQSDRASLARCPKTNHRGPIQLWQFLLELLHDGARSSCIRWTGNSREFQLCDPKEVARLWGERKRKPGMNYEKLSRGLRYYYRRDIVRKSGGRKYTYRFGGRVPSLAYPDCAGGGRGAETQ
In short: as §1

ELF3 = molecular target: T11, ELF3 (Homo sapiens, UniProt P78545 1-371)
T11 sequence: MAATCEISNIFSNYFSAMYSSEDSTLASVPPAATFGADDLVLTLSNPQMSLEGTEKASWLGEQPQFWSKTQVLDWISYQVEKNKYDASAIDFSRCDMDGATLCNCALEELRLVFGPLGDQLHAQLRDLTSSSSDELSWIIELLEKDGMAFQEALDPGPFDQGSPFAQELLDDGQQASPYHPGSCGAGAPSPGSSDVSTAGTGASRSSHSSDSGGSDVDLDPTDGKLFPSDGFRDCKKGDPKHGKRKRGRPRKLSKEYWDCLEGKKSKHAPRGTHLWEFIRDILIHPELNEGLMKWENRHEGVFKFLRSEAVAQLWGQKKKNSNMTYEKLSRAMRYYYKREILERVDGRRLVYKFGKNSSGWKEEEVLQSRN
In short: as §1

ETV1 = ETV1 (Homo sapiens, UniProt P50549 1-477)
In short: as §1

SPIB, sequence (Q01892 whole entry): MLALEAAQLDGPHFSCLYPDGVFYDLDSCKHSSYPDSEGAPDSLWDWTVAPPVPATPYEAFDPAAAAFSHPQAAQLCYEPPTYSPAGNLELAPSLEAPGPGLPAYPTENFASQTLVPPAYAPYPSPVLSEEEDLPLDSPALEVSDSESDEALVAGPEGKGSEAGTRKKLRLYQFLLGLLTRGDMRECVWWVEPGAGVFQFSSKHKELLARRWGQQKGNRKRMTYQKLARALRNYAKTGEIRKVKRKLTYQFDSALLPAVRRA
ELF4, sequence (Q99607 whole entry): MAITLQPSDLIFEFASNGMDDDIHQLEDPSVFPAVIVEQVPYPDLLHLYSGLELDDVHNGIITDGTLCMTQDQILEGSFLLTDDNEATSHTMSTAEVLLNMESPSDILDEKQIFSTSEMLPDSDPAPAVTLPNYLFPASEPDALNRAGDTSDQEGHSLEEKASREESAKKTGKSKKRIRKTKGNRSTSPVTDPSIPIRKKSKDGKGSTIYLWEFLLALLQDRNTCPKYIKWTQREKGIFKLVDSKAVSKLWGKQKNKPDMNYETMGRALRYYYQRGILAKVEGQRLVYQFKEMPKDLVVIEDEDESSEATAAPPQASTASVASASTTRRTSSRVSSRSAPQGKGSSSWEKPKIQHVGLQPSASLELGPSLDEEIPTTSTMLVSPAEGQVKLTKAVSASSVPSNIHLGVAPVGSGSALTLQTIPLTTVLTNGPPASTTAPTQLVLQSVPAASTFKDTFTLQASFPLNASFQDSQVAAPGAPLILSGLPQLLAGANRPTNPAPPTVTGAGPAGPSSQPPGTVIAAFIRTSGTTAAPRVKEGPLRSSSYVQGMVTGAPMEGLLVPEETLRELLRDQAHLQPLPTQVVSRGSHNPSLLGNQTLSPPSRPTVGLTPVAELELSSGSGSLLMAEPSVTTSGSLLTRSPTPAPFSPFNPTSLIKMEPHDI
ETV1, sequence (P50549 whole entry): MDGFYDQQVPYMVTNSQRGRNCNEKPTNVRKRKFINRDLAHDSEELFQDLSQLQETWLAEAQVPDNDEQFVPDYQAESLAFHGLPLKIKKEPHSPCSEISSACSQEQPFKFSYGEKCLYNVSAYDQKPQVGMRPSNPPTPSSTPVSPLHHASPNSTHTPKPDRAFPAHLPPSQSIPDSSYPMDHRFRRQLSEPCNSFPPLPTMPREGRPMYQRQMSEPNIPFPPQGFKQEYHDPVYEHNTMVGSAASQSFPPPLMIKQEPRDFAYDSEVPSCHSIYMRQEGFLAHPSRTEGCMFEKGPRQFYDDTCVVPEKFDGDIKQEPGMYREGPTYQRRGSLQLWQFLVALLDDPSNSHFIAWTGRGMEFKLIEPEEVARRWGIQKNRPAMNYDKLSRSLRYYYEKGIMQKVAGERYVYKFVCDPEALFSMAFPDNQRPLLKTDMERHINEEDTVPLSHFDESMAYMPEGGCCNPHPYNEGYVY
ETV5, sequence (P41161 whole entry): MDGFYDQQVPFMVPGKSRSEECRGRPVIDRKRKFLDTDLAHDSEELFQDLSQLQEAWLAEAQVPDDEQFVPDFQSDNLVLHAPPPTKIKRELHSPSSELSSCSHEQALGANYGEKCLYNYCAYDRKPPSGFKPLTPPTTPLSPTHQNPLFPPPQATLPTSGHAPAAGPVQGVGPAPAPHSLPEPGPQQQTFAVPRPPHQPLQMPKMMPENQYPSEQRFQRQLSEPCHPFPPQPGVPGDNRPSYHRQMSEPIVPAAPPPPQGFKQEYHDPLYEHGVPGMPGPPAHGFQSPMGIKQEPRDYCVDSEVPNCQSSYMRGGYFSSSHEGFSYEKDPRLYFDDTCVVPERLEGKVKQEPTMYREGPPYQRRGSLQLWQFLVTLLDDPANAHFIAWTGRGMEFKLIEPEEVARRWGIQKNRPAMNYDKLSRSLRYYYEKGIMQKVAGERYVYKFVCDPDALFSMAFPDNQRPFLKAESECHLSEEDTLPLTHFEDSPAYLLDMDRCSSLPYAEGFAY
ELF1, sequence (P32519 whole entry): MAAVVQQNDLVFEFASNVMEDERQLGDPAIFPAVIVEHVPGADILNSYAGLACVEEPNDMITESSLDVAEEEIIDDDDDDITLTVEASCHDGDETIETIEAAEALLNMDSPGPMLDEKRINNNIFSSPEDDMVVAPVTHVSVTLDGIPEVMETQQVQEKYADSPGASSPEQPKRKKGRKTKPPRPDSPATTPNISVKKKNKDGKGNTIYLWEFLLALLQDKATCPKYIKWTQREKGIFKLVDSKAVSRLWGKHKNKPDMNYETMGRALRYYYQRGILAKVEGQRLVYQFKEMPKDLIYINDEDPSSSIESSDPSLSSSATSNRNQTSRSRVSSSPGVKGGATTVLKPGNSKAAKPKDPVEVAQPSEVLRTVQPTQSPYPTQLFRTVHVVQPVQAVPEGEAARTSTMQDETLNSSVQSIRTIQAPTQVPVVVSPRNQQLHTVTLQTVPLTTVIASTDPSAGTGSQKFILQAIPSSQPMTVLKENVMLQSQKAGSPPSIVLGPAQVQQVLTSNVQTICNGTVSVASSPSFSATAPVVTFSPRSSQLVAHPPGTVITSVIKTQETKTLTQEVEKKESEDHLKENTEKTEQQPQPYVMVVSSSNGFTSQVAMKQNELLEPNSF

Sequence: TGCCAT
- binding signal (FLI1): 1.11 fold enrichment (6-mer frequency, TF over GST control)
- binding signal (ELK1): 1.06 fold enrichment (6-mer frequency, TF over GST control)
- binding signal (GABPA): 1.26 fold enrichment (6-mer frequency, TF over GST control)
- binding signal (ERG): 1.21 fold enrichment (6-mer frequency, TF over GST control)
- binding signal (ELF1): 1.1 fold enrichment (6-mer frequency, TF over GST control)
- binding signal (EHF): 1.21 fold enrichment (6-mer frequency, TF over GST control)
- binding signal (SPI1): 1.17 fold enrichment (6-mer frequency, TF over GST control)
- binding signal (SPIB): 1.16 fold enrichment (6-mer frequency, TF over GST control)
- binding signal (ELK3): 1.12 fold enrichment (6-mer frequency, TF over GST control)
- binding signal (FEV): 1.07 fold enrichment (6-mer frequency, TF over GST control)
- binding signal (ETV5): 1.03 fold enrichment (6-mer frequency, TF over GST control)
- binding signal (SPIC): 1.12 fold enrichment (6-mer frequency, TF over GST control)
- binding signal (ELF4): 1.1 fold enrichment (6-mer frequency, TF over GST control)
- binding signal (ELK4): 1.11 fold enrichment (6-mer frequency, TF over GST control)
- binding signal (ETV2): 1.14 fold enrichment (6-mer frequency, TF over GST control)
- binding signal (ELF3): 1.08 fold enrichment (6-mer frequency, TF over GST control)
- binding signal (ETV1): 1.17 fold enrichment (6-mer frequency, TF over GST control)
